Experimental data as given in PubChem BioAssay (Tox21).
Results filed as inconclusive are left out. Calls of active or inactive are those of the source. Unless noted, calls come from the whole dose curve; as a rule, active = well fitted curve in the direction sought with a large enough effect in the repeat runs; inconclusive = weak or mixed curves; inactive = no such curve, though single readings can be large; an effect the other way counts as inactive or inconclusive.

Experiments:
[1] = biological target: Estrogen receptor (Homo sapiens) (UniProt P03372); assay: qHTS assay to identify small molecule antagonists of the estrogen receptor alpha (ER-alpha) signaling pathway using the BG1 cell line in the presence of 0.1 nM 17-beta-estradiol (AID 1259244); note: nearly all actives have a fitted effect of over 50% in size
Sequence of Estrogen receptor (Homo sapiens) (P03372 whole entry, looked up): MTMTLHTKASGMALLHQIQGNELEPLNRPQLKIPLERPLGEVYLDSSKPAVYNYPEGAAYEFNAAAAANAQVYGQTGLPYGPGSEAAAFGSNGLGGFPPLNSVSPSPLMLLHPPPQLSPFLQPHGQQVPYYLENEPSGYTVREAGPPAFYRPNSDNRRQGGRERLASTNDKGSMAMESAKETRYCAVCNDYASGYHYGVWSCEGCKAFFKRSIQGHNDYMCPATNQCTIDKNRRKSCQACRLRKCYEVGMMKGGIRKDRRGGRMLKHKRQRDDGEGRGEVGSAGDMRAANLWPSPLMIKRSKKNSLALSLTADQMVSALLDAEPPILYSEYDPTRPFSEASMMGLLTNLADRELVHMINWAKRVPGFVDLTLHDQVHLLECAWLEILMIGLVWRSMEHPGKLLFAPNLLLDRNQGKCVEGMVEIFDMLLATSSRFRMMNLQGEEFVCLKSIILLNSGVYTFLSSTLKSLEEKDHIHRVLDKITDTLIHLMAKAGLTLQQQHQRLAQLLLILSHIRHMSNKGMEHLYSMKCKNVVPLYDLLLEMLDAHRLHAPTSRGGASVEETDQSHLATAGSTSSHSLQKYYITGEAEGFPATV
Procedure, shortened: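 Luciferase signal from VM7Luc4E2 ERE-reporter cells, co-dosed with test compound and 0.1 nM final 17beta-estradiol for 22 h, read with ONE-Glo.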

[2] = qHTS assay to identify small molecule HDAC inhibitors (AID 1259364);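 note: wild-type HCT-116 cells with endogenous class I/II HDAC activity; top concentration of the series differs between compounds; nearly all actives have a fitted effect of over 45% in size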
Procedure, shortened: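 HCT-116 wt cells, 1,500/well, overnight attach. Compounds (DMSO) 2 h, 37 °C. HDAC-Glo I/II, 30 min RT. Luminescence.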

[3] = qHTS assay to identify small molecule HDAC inhibitors - cell viability counter screen (AID 1259365); note: series mostly up to about 92 µM; nearly all actives have a fitted effect of over 50% in size
Procedure, shortened: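 To flag cytotoxic hits, 1,500 wild-type HCT-116 cells per well, plated the day before, receive test compounds for 2hr at 37 C before CellTiter-Glo reagent and a luminescence read.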

[4] = qHTS assay to identify small molecule agonists of the sonic hedgehog signaling (Shh) pathway - cell viability counter screen (AID 1259366); note: nearly all actives have a fitted effect of over 50% in size
Procedure, shortened: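 Fluorescence from CellTiter-Fluor reports live cells in this counter screen. NIH/3T3-derived Gli1-Luc reporter cells receive test compounds for 24hr at 37C; reagent goes in at 23hr.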

[5] = qHTS assay to identify small molecule agonists of the sonic hedgehog signaling (Shh) pathway (AID 1259368; calls by dose curve;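 note: NIH/3T3-derived 3T3Gli1-Luc cells carrying a stable Gli1-driven firefly luciferase reporter; series mostly up to about 92 µM; nearly all actives have a fitted effect of over 15% in size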)
Procedure, shortened: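 Following a 24 hr incubation with DMSO-dissolved compounds at 37 C, 5% CO2, Gli1-Luc NIH/3T3-derived cells received luciferase reagent for 30 min at room temperature prior to luminescence measurement.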

[6] = qHTS assay to identify small molecule antagonists of the sonic hedgehog signaling (Shh) pathway (AID 1259369; calls by dose curve; note: nearly all actives have a fitted effect of over 45% in size)
Procedure, shortened: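 Read-out is luminescence from a firefly luciferase gene controlled by the Gli1 response element, in 3T3Gli1-Luc cells pre-incubated 4hr then exposed to compounds and conditioned medium for 24hr.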

[7] = biological target: Estrogen receptor beta (Homo sapiens) (UniProt Q92731); assay: qHTS assay to identify small molecule agonists of the estrogen receptor beta (ER-beta) signaling pathway (AID 1259377; active = well fitted activation curve with a large enough effect in the signal ratio in the repeat runs, not every such curve was filed as active; the % refers to the signal ratio)
Sequence of Estrogen receptor beta (Homo sapiens) (Q92731 whole entry, looked up): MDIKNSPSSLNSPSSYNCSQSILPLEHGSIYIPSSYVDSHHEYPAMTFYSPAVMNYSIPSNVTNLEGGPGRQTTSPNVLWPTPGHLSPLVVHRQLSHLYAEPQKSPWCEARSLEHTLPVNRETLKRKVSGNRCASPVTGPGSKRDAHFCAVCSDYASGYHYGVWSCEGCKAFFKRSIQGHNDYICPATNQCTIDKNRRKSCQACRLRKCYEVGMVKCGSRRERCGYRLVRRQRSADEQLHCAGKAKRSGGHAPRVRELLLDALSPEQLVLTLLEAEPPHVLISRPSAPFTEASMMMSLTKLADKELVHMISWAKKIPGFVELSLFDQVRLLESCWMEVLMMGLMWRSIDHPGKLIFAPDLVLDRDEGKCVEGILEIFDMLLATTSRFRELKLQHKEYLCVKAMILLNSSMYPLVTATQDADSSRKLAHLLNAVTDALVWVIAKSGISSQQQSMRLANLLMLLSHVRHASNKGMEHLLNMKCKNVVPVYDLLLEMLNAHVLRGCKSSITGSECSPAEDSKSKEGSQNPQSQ
Procedure, shortened: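 Screening used GripTite ER-beta-UAS-bla cells held in 2% charcoal-stripped FBS medium. After overnight (16 hr) compound incubation at 37C, beta-lactamase activity was detected with a FRET substrate by fluorescence.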

[8] = qHTS assay to identify small molecule agonists of the androgen receptor (AR) signaling pathway in the presence of an antagonist - cell viability counter screen (AID 1259379);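 note: MDA-kb2 human breast cancer cells carrying an MMTV luciferase reporter; series mostly up to about 92 µM; nearly all actives have a fitted effect of over 25% in size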
Procedure, shortened: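 Each compound was tested at 15 concentrations on MDA-kb2 cells in the presence of 3.0uM nilutamide. Viability was measured by CellTiter-Fluor fluorescence after a 16 hr incubation at 37C in a CO2-free atmosphere.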

[9] = qHTS assay to identify small molecule antagonists of the estrogen receptor beta (ER-beta) signaling pathway - cell viability counter screen (AID 1259382); note: series mostly up to about 92 µM; nearly all actives have a fitted effect of over 55% in size
Procedure, shortened: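 CellTiter-Glo ATP luminescence measured after the LiveBLAzer read in the same wells; ER-beta-UAS-bla HEK293T cells, 16 hr compound treatment with 1nM 17-beta-estradiol agonist at 37C, 5% CO2.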

[10] = biological target: Estrogen receptor (Homo sapiens) (UniProt P03372); assay: qHTS assay to identify small molecule agonists of the estrogen receptor alpha (ER-alpha) signaling pathway in the presence of an antagonist (AID 1259383; calls by dose curve; note: top concentration of the series differs between compounds; nearly all actives have a fitted effect of over 15% in size)
Procedure, shortened: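 Luminescent ERE-luciferase reporter, VM7Luc4E2 cells (endogenous ER-alpha); 10.0nM ICI-182,780 final; 15-point compound titration; 22hr at 37C; ONE-Glo, 30min RT.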

[11] = qHTS assay to identify small molecule agonists or antagonists of the thyroid stimulating hormone receptor (TSHR) signaling pathway - wild type cell line counter screen (AID 1259384; calls by dose curve)
Procedure, shortened: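 Wild-type HEK293 cells were plated 18 h at 37 C/5% CO2, pin-dosed with compound plus Ro20-1724 medium, held 30 min at room temperature, then given cAMP-d2 and anti-cAMP-cryptate; fluorescence was read after 1 h. Fifteen concentrations, triplicate.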

[12] = biological target: Thyrotropin receptor (Homo sapiens) (UniProt P16473); assay: qHTS assay to identify small molecule antagonists of the thyroid stimulating hormone receptor (TSHR) signaling pathway (AID 1259385; calls by dose curve; note: nearly all actives have a fitted effect of over 20% in size)
Sequence of Thyrotropin receptor (Homo sapiens) (P16473 whole entry, looked up): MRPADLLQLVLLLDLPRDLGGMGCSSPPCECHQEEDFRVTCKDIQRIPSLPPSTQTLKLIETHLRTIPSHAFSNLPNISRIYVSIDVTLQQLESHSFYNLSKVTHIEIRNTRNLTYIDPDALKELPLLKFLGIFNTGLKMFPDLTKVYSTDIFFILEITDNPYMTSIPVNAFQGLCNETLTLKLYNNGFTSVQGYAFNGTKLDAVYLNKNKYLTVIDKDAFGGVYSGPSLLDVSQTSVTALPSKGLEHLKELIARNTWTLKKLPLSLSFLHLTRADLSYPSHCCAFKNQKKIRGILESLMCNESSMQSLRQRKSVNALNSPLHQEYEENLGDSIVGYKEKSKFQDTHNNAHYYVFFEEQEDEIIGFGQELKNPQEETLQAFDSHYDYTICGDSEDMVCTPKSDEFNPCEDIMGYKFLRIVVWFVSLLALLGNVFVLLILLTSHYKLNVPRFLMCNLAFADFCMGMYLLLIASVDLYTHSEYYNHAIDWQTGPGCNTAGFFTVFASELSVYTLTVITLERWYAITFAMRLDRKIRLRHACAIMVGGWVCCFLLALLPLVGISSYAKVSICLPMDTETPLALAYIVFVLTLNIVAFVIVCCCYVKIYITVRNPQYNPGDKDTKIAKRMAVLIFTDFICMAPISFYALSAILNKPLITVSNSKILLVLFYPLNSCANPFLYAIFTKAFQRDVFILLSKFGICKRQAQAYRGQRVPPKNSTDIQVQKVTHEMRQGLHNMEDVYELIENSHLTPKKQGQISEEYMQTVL
Procedure, shortened: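 TSHR-HEK293 cells were plated and held 18 h at 37C/5% CO2, then given compound plus Ro20-1724 and stimulated with TSH at 1.5 ng/mL final. After 30 min at room temperature, cAMP was detected with cAMP-d2/anti-cAMP-cryptate (1 h) by fluorescence.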

[13] = qHTS assay to identify small molecule agonists of the estrogen receptor alpha (ER-alpha) signaling pathway in the presence of an antagonist - cell viability counter screen (AID 1259386);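 note: series mostly up to about 92 µM; cells exposed to compounds for 22 h at 37 °C before the viability read; nearly all actives have a fitted effect of over 30% in size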
Procedure, shortened: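 Using estrogen-depleted VM7Luc4E2 cells, the 15-concentration compound series was applied together with 10.0nM ICI-182,780 and incubated 22hr at 37C/5% CO2. Cell viability was then scored by CellTiter-Fluor.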

[14] = biological target: Progesterone receptor (Homo sapiens) (UniProt P06401); assay: qHTS assay to identify small molecule agonists of the progesterone receptor (PR) signaling pathway (AID 1346784; calls by dose curve; note: nearly all actives have a fitted effect of over 30% in size)
Sequence of Progesterone receptor (Homo sapiens) (P06401 whole entry, looked up): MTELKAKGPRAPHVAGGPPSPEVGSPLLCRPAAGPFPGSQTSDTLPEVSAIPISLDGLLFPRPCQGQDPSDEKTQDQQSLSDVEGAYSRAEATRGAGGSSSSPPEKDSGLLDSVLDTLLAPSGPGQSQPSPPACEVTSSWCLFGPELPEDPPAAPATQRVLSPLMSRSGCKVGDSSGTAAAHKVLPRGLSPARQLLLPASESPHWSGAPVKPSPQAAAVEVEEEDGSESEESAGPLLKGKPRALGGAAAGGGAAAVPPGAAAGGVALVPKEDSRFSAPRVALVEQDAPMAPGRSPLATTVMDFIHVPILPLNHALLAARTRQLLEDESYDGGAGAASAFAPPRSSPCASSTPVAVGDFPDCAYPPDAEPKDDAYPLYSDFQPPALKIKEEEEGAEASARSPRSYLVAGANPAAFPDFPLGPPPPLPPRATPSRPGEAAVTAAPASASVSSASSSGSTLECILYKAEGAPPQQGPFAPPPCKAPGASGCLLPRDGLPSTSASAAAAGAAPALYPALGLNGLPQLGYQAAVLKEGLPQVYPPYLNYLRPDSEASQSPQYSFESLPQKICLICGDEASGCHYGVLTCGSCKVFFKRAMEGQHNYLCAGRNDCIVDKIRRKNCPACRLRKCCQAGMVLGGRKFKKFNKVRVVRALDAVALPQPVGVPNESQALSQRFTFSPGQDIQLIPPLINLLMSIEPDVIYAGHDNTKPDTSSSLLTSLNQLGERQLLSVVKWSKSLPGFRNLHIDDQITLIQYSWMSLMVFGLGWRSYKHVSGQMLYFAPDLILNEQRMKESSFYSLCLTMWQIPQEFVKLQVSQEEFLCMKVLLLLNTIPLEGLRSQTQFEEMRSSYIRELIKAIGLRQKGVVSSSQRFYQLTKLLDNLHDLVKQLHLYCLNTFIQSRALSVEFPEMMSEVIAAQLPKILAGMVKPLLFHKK
Procedure, shortened: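 Seed PR-UAS-bla HEK 293T cells (2% charcoal-stripped FBS), incubate 6 hr at 37C; add compounds in DMSO, 16 hr at 37C; add LiveBLAzer B/G substrate, 2 hr RT; read fluorescence intensity.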

[15] = qHTS assay to identify small molecule antagonists of the sonic hedgehog signaling (Shh) pathway - cell viability counter screen (AID 1259367); note: nearly all actives have a fitted effect of over 55% in size
Procedure, shortened: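 Conditioned medium drove Shh signaling in 3T3 Gli1-Luc cells exposed to compounds at 37C and 5% CO2. Viability was determined from CellTiter-Fluor fluorescence, with reagent incubated 1 hr after 23 hr of treatment.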

[16] = qHTS assay to identify small molecule agonists of the estrogen receptor beta (ER-beta) signaling pathway - cell viability counter screen (AID 1259380); note: nearly all actives have a fitted effect of over 30% in size
Procedure, shortened: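 Compounds dissolved in DMSO were pin-transferred onto ER-beta-UAS-bla HEK293T cells that had settled 6 hr, and exposure ran 16 hr at 37C. Following the reporter read, CellTiter-Glo luminescence after 30 min at room temperature indicated cytotoxicity.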

[17] = qHTS assay to identify small molecule phospholipidosis (PLD) inducers (AID 1259344; active = well fitted curve in the direction sought with a large enough effect; an effect the other way counts as inactive or inconclusive)
Procedure, shortened: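 After 4 h attachment on collagen I, HepG2 cells were dosed with compound alongside LipidTOX Red, kept 24 h at 37 C, fixed, and imaged for lamellar phospholipid pits.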

[18] = biological target: Estrogen receptor beta (Homo sapiens) (UniProt Q92731); assay: qHTS assay to identify small molecule antagonists of the estrogen receptor beta (ER-beta) signaling pathway (AID 1259378; active = well fitted inhibition curve with a large enough effect in the signal ratio in the repeat runs, not every such curve was filed as active; the % refers to the signal ratio)
Procedure, shortened: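 ER-beta-UAS-bla HEK293T (GripTite) cells in 2% charcoal-stripped FBS medium were preincubated 6 hr at 37C, dosed with compound, then stimulated with 1 nM E2 (final) for 16 hr; beta-lactamase reporter read by B/G FRET fluorescence after 2 hr substrate loading.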

[19] = biological target: Androgen receptor (Homo sapiens) (UniProt P10275); assay: qHTS assay to identify small molecule agonists of the androgen receptor (AR) signaling pathway in the presence of an antagonist (AID 1259381; calls by dose curve; note: nearly all actives have a fitted effect of over 15% in size)
Sequence of Androgen receptor (Homo sapiens) (P10275 whole entry, looked up): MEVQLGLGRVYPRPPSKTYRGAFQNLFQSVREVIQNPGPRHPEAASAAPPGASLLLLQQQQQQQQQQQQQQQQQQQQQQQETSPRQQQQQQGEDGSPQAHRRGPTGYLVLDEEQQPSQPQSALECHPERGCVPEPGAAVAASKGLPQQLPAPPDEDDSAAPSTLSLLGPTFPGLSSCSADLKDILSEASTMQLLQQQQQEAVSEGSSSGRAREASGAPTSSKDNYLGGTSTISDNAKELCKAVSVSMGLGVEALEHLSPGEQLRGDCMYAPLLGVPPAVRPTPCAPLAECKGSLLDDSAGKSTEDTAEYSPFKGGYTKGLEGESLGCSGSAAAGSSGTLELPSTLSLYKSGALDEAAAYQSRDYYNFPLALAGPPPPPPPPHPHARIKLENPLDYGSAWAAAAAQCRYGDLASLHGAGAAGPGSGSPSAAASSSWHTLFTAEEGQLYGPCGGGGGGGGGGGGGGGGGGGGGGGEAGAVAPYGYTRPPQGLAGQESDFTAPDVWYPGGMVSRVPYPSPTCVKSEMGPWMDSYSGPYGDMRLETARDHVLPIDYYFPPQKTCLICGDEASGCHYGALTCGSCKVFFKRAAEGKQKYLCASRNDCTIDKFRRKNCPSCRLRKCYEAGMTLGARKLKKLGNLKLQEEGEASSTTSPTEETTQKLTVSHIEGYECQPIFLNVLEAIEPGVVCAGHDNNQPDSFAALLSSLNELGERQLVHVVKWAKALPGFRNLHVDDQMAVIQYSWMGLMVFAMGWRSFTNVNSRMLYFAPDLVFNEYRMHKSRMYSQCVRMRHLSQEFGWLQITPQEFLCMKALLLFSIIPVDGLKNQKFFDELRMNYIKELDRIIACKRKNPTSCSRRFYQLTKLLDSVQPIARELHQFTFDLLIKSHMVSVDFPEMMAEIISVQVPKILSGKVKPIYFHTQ
Procedure, shortened: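 Plated MDA-kb2 cells (3,000/well) were pre-incubated 5hr, given nilutamide (3.0uM final) or buffer, then dosed with compounds in DMSO at 15 concentrations. Luciferase activity was quantified by luminescence after 16hr at 37C.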

[20] = biological target: Progesterone receptor (Homo sapiens) (UniProt P06401); assay: qHTS assay to identify small molecule antagonists of the progesterone receptor (PR) signaling pathway (AID 1346795; active = well fitted inhibition curve with a large enough effect in the signal ratio in the repeat runs, not every such curve was filed as active; the % refers to the signal ratio)
Procedure, shortened: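 Screening used a GripTite HEK293T line with PR-responsive UAS-beta-lactamase. Cells were challenged with compound in the presence of 1 nM R5020 final for 16 hr at 37C; B/G FRET substrate, 2 hr room temperature, fluorescence.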

Measured: Potency

CCN(CC)c1ccc(C(=O)c2ccccc2C(=O)O)c(O)c1
not listed: [15] | [16] | [17] | [18] | [19] | [20]
inactive: all other assays above

CCCCCCOCCO
not listed: [11] | [12] | [17] | [18] | [19] | [20]
inactive: all other assays above

CC(=O)Nc1ccccc1
not listed: [1] | [12] | [19] | [20]
inactive: all other assays above

CC1=CCC2CC1C2(C)C (centres undefined)
not listed: [1] | [12] | [19] | [20]
inactive: all other assays above

C#CCN(C)Cc1ccccc1
not listed: [1] | [19] | [20]
inactive: all other assays above

CC(=O)CC(=O)Nc1ccccc1C
not listed: [15] | [17] | [18] | [19] | [20]
inactive: all other assays above

CC(c1cc2ccccc2s1)N(O)C(N)=O (centres undefined)
not listed: [1] | [11] | [12] | [18]
inactive: all other assays above

Cc1ccc(N(C)C)cc1
not listed: [12] | [15] | [17] | [20]
inactive: all other assays above
